Source: PubChem BioAssay (EPA / NIEHS)
Values joined by “and” are separate entries in the source; they are usually repeats but may differ in a detail not shown here. Equal entries are not always repeated. Results filed as inconclusive are left out. The source holds several records for some structures; these can differ, active in one and inactive in another. Active and inactive are the calls of the source. How the source made its calls: active means hit-call score of the fitted dose curve at least 0.9, where 1 is the maximum; inconclusive means response in the unintended direction; inactive means score below 0.9.

Tested on: not listed separately
Test: TOX21_p53_BLA_p3_viability: Viability Assessment in the Tox21 HCT-116 p53 Agonism Beta-lactamase Assay, Phase 3 (AID 2283593);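 further: cells exposed to compound for 16 h before reading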
How it was run: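 HCT-116 cells (4000/well) rested 5 h at 37C, then got DMSO compounds by pin tool (217-fold dilution) for 16 h at 37C, 5% CO2. After the bla read, CellTiter-Glo was added and luminescence read at 30 min, room temperature.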

SMILES	outcome	AC50
C=Cc1ccc(C)cc1	inactive	
O=C1c2ccccc2C(=O)c2c(O)ccc(O)c21	inactive	
CCCCCc1ccco1		58 µM (active)
CN(C)CCOc1ccc(/C(=C(/CCCl)c2ccccc2)c2ccccc2)cc1	inactive	66.3 µM (active)
Nc1ccc2c(O)cc(S(=O)(=O)O)cc2c1	inactive	
Nc1ccc(N)c2c1C(=O)c1ccccc1C2=O	inactive	
CCN(CCN)c1cccc(C)c1	inactive	
Clc1ccc(C(c2ccccc2Cl)C(Cl)Cl)cc1 (stereo unspecified)		67.7 µM (active) and 31.2 µM (active)
Cc1ncc([N+](=O)[O-])n1CCO	inactive	
CC1(C)C2=CCCC(C)(C)[C@]23CC[C@H]1C3	inactive	
OCCCCC(O)CO (stereo unspecified)	inactive	
COC(=O)C=C(C)CCC=C(C)C	inactive	
CCCCCCCC(=O)OCC(O)CO (stereo unspecified)	inactive	
IC(I)I	inactive	
CCOC(=O)C(C#N)=C(c1ccccc1)c1ccccc1	inactive	
CC(C)(C)CC(C)(C)c1ccc(OCCOCC[N+](C)(C)Cc2ccccc2)cc1		60.7 µM (active) and 23 µM (active)
C=CCCCCCCCCCC	inactive	
CC(C)=CCCC(C)CCOC=O (stereo unspecified)		39.7 µM (active)
CSc1c(Cl)c(Cl)c(Cl)c(Cl)c1Cl		45.9 µM (active)
CCC(C)c1cc([N+](=O)[O-])cc([N+](=O)[O-])c1OC(=O)OC(C)C (stereo unspecified)	inactive	

Molecular target: Cellular tumor antigen p53 (Homo sapiens) (UniProt P04637)
Sequence (P04637 whole entry, looked up): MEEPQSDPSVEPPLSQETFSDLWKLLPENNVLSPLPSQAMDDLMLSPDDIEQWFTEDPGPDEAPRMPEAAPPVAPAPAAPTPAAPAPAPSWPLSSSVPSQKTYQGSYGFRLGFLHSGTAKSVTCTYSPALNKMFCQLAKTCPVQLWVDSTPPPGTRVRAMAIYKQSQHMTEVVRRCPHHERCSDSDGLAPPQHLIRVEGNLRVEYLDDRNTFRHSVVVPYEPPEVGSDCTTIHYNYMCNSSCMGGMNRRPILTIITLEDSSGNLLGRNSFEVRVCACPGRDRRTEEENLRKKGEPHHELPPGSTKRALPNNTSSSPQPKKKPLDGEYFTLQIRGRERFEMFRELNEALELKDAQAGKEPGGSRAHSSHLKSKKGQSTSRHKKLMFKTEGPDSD
Test: TOX21_p53_BLA_p3_ratio: Tox21 HCT-116 p53 Agonism Beta-lactamase Assay, Ratio, Phase 3 (AID 2283596)
How it was run: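 Cells were seeded at 4000/well, rested 5 h at 37C, then dosed with DMSO compound solutions (217-fold dilution) for 16 h. CCF4-AM substrate was loaded for 2 h at room temperature, and the 460/530 nm emission ratio was fitted for gain of signal versus DMSO.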

SMILES	outcome	AC50
C=Cc1ccc(C)cc1	inactive	
O=C1c2ccccc2C(=O)c2c(O)ccc(O)c21	inactive	
CCCCCc1ccco1	inactive	
CN(C)CCOc1ccc(/C(=C(/CCCl)c2ccccc2)c2ccccc2)cc1	inactive	
Nc1ccc2c(O)cc(S(=O)(=O)O)cc2c1	inactive	12.9 µM (active)
N[C@@H](Cc1cc(I)c(Oc2cc(I)c(O)c(I)c2)c(I)c1)C(=O)O	inactive	
Nc1ccc(N)c2c1C(=O)c1ccccc1C2=O	inactive	
CCN(CCN)c1cccc(C)c1	inactive	
Clc1ccc(C(c2ccccc2Cl)C(Cl)Cl)cc1 (stereo unspecified)		55.9 µM (active) and 37.2 µM (active)
Cc1ncc([N+](=O)[O-])n1CCO	inactive	
CC1(C)C2=CCCC(C)(C)[C@]23CC[C@H]1C3	inactive	
OCCCCC(O)CO (stereo unspecified)	inactive	
COC(=O)C=C(C)CCC=C(C)C	inactive	
CCCCCCCC(=O)OCC(O)CO (stereo unspecified)	inactive	
IC(I)I	inactive	
C=C1CC[C@H](O)C/C1=C/C=C1\CCC[C@]2(C)[C@@H]([C@H](C)/C=C/[C@H](C)C(C)C)CC[C@@H]12	inactive	
CCOC(=O)C(C#N)=C(c1ccccc1)c1ccccc1	inactive	
CC(C)(C)CC(C)(C)c1ccc(OCCOCC[N+](C)(C)Cc2ccccc2)cc1	inactive	61 µM (active)
C=CCCCCCCCCCC	inactive	
CC(C)=CCCC(C)CCOC=O (stereo unspecified)		69.8 µM (active)
CSc1c(Cl)c(Cl)c(Cl)c(Cl)c1Cl	inactive	
CCC(C)c1cc([N+](=O)[O-])cc([N+](=O)[O-])c1OC(=O)OC(C)C (stereo unspecified)		35.3 µM (active)

Tested on: not listed separately
Test: TOX21_p53_BLA_p4_viability: Viability Assessment in the Tox21 HCT-116 p53 Agonism Beta-lactamase Assay, Phase 4 (AID 2283597);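 further: hits lower the luminescence signal meaning cytotoxicity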
How it was run: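 Readout: ATP luminescence (CellTiter-Glo), measured 30 min after reagent addition at RT. The reagent followed a 2 h CCF4-AM incubation, and the cells had been exposed to compound for 16 h at 37C.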

SMILES	outcome	AC50
C=Cc1ccc(C)cc1	inactive	
O=C1c2ccccc2C(=O)c2c(O)ccc(O)c21	inactive	
CCCCCc1ccco1	inactive	
CN(C)CCOc1ccc(/C(=C(/CCCl)c2ccccc2)c2ccccc2)cc1		49.8 µM (active) and 37 µM (active)
Nc1ccc2c(O)cc(S(=O)(=O)O)cc2c1	inactive	
N[C@@H](Cc1cc(I)c(Oc2cc(I)c(O)c(I)c2)c(I)c1)C(=O)O	inactive	37 µM (active)
Nc1ccc(N)c2c1C(=O)c1ccccc1C2=O	inactive	
CCN(CCN)c1cccc(C)c1	inactive	
Clc1ccc(C(c2ccccc2Cl)C(Cl)Cl)cc1 (stereo unspecified)		64.3 µM (active) and 25.8 µM (active)
Cc1ncc([N+](=O)[O-])n1CCO	inactive	
CC1(C)C2=CCCC(C)(C)[C@]23CC[C@H]1C3	inactive	
OCCCCC(O)CO (stereo unspecified)	inactive	
COC(=O)C=C(C)CCC=C(C)C	inactive	
CCCCCCCC(=O)OCC(O)CO (stereo unspecified)	inactive	
IC(I)I	inactive	
C=C1CC[C@H](O)C/C1=C/C=C1\CCC[C@]2(C)[C@@H]([C@H](C)/C=C/[C@H](C)C(C)C)CC[C@@H]12	inactive	45.8 µM (active)
CCOC(=O)C(C#N)=C(c1ccccc1)c1ccccc1	inactive	
CC(C)(C)CC(C)(C)c1ccc(OCCOCC[N+](C)(C)Cc2ccccc2)cc1		33.7 µM (active) and 23 µM (active)
C=CCCCCCCCCCC	inactive	
CC(C)=CCCC(C)CCOC=O (stereo unspecified)	inactive	
CSc1c(Cl)c(Cl)c(Cl)c(Cl)c1Cl	inactive	
CCC(C)c1cc([N+](=O)[O-])cc([N+](=O)[O-])c1OC(=O)OC(C)C (stereo unspecified)	inactive	

Molecular target: Cellular tumor antigen p53 (Homo sapiens) (UniProt P04637)
Test: TOX21_p53_BLA_p5_ratio: Tox21 HCT-116 p53 Agonism Beta-lactamase Assay, Ratio, Phase 5 (AID 2283599)
How it was run: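 HCT-116 cells carrying a p53-inducible beta-lactamase reporter were seeded at 4000 cells/well and dosed after 5 h with compound in DMSO (217-fold dilution). After 16 h at 37C, CCF4-AM substrate was added for 2 h, and the 460/530 nm emission ratio was scored as gain-of-signal versus DMSO.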

SMILES	outcome	AC50
C=Cc1ccc(C)cc1	inactive	
O=C1c2ccccc2C(=O)c2c(O)ccc(O)c21	inactive	
CCCCCc1ccco1	inactive	
CN(C)CCOc1ccc(/C(=C(/CCCl)c2ccccc2)c2ccccc2)cc1	inactive	74 µM (active)
Nc1ccc2c(O)cc(S(=O)(=O)O)cc2c1		33.1 µM (active) and 21.3 µM (active)
Nc1ccc(N)c2c1C(=O)c1ccccc1C2=O	inactive	
CCN(CCN)c1cccc(C)c1	inactive	
Clc1ccc(C(c2ccccc2Cl)C(Cl)Cl)cc1 (stereo unspecified)		83.4 µM (active) and 42.3 µM (active)
Cc1ncc([N+](=O)[O-])n1CCO	inactive	
CC1(C)C2=CCCC(C)(C)[C@]23CC[C@H]1C3	inactive	
OCCCCC(O)CO (stereo unspecified)	inactive	
COC(=O)C=C(C)CCC=C(C)C	inactive	
CCCCCCCC(=O)OCC(O)CO (stereo unspecified)	inactive	
IC(I)I	inactive	
C=C1CC[C@H](O)C/C1=C/C=C1\CCC[C@]2(C)[C@@H]([C@H](C)/C=C/[C@H](C)C(C)C)CC[C@@H]12	inactive	70.5 µM (active)
CCOC(=O)C(C#N)=C(c1ccccc1)c1ccccc1	inactive	
C=CCCCCCCCCCC	inactive	
CC(C)=CCCC(C)CCOC=O (stereo unspecified)	inactive	
CSc1c(Cl)c(Cl)c(Cl)c(Cl)c1Cl	inactive	
CCC(C)c1cc([N+](=O)[O-])cc([N+](=O)[O-])c1OC(=O)OC(C)C (stereo unspecified)		36.9 µM (active)
